Assay outcomes deposited in PubChem BioAssay by National Center for Advancing Translational Sciences (NCATS).
TDP-43 rescue: TDP-43 toxicity inhibition in yeast; yeast TDP-43 toxicity rescue, BacTiter-Glo growth, 24 h; Potency, µM (highest dose often 46.1 µM), actives largely listed as activators; actives 0.45% (n = 45,000); active = well fitted activation curve with a large enough effect; also: 0% is about no effect; nearly all actives have a fitted effect of over 55% in size
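TDP-43-expressing yeast, pregrown in raffinose, seeded at OD600 0.02 in galactose medium with compound for 24 hr at 30 deg C. Growth read by BacTiter-Glo luminescence, so rescue of toxicity appears as activation.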
* marks the source's active call; other numbers are inactive results; i = inactive. Many of the other results were omitted from the sample, so hits are more common in it than they were. Potency is read from the fitted curve at half-maximal effect.

SMILES	TDP-43 rescue
CC(C)CC(=O)NC(=S)NNC(=O)c1ccc([N+](=O)[O-])cc1	11µM*
O/N=C(/c1ccc(Cl)cc1)C1CC1c1ccccc1 (configuration not stated)	11µM*
CC(C)(C)c1nnc(NC(=S)Nc2ccccc2)s1	i
COc1ccc(OCCN(C)Cc2c(O)ccc3ccccc23)cc1	i
O=C(Nc1ccccc1C(=O)N/N=C/c1ccccc1)c1ccco1	i
COc1cccc(CC(=O)N2CCN(c3ccccc3[N+](=O)[O-])CC2)c1	i
O=C(CCCCCn1c(=O)c2sccc2n(CC(=O)Nc2ccccc2F)c1=O)NCc1ccc2c(c1)OCO2	i
O=C(Nc1cccc(Cl)c1)c1ccc2c(c1)OCCO2	i
CC(=O)N1CCN(c2ccc(NC(=O)c3cccc(Cl)c3)cc2)CC1	i
COCc1c(C(=O)Nc2cccc(S(=O)(=O)N3CCCCC3)c2)oc2ccccc12	i
COc1ccccc1Nc1ccc(C(=O)O)cc1[N+](=O)[O-]	i
CCc1nc2ccc(C(=O)N(CC)CCN(C)C)cn2c1N(C=O)CCC(C)C	i
COc1ccc(/C=N/NC(=O)Cn2cnc3c2c(=O)n(C)c(=O)n3C)cc1	i
CCC(=O)OCc1cc(=O)oc2ccc3ccccc3c12	i
Cc1nc2c(OCc3ccccc3)cccn2c1N(C)C(=O)C1CCCCC1	i
O=C(Cc1cccc(F)c1)Nc1ccc2c(c1)CCC2	i
COc1ccc(NC(=O)CNC(=O)c2nn(-c3ccc(OC)c(Cl)c3)c(=O)c3ccccc23)c(OC)c1	i
NC(=O)c1cccc(-c2coc3c(C(=O)NC4CCCCC4)cccc23)c1	i
COc1cccc(-n2c(=O)c3sccc3n(Cc3cc(=O)n4cc(Cl)ccc4n3)c2=O)c1	i
COc1cc(CNCc2ccco2)cc(OC)c1O	i
COc1ccc(C(=O)NNC(=O)c2ccccc2[N+](=O)[O-])cc1	i
COC(=O)c1sc(NC(=O)CSc2nnnn2C)nc1C	i
N#C/C(=C\c1ccc(N2CCOCC2)o1)C(=O)Nc1ccc(O)cc1	i
Cc1cc(C)c(Cn2c(=O)n(CCCC(=O)NCc3ccc4c(c3)OCO4)c(=O)c3sccc32)c(C)c1	i
CC(=O)Nc1ccc(Nc2nc3ccc(Cl)cc3n3cnnc23)cc1	i
SMILES	TDP-43 rescue
CCc1sc(C(=O)NNC(=O)c2cncc(Br)c2)cc1C	i
O=C(N/N=C/C(Br)=C\c1ccccc1)c1ccco1	10µM*
COc1ccc(Cl)cc1NC(=S)Nc1ccc(Cl)cn1	i
COc1ccc(C(O)c2nc(-c3cccc(NC(C)=O)c3)cs2)cc1 (configuration not stated)	i
COc1cccc(-c2cnc(C(O)c3ccc(C)cc3C)[nH]2)c1 (configuration not stated)	i
N/C(=N\OC(=O)COc1ccc(Cl)cc1Cl)c1cccnc1	i
CN(C)CCCNc1cc(C(C)(C)C)nc2c(-c3ccccc3)cnn12	i
CC(C)CNC(=O)COc1ccccc1[N+](=O)[O-]	i
O=C(COC(=O)/C=C/c1ccccc1Cl)NCC1CCCO1 (configuration not stated)	i
COC(=O)c1cc(Sc2cccc(Cl)c2Cl)ccn1	13µM*
Cc1ccccc1S(=O)(=O)NC(=O)C1(C)CCN1C(=O)c1c(C)noc1C (configuration not stated)	i
Cc1cccnc1C(NC(=O)C1CCN(Cc2cn(C)c3ccccc23)CC1)c1ccc(Cl)cc1 (configuration not stated)	i
CCN(Cc1ccccc1)C(=O)COC(=O)c1n[nH]c2ccccc12	i
COc1ccc(NC(=O)c2cc(S(=O)(=O)NCC3COc4ccccc4O3)ccc2F)cc1 (configuration not stated)	25µM*
COc1cc(-c2nc3nc[nH]n3c2Nc2ccc(C(C)C)cc2)ccc1O	i
Cc1csc(NC(=O)c2ccc(COc3ccccc3)o2)n1	18µM*
COc1ccc(Cl)cc1NC(=S)NCCSc1ccc(C)cc1	13µM*
O=C(Oc1ccnc2cc(Cl)ccc12)N1CCCCCC1	3.2µM*
CCCN1C(=O)S/C(=C/c2ccc(N3CCOCC3)o2)C1=O	i
CC1CCN(C2CC(=O)N(c3ccccc3)C2=O)CC1 (configuration not stated)	i
Nc1nc(-c2ccc3c(c2)CCCC3)c(CC(=O)O)s1	i
COc1ccc(Cl)cc1NC(=O)CSC1=NN2CCCC(=O)N=C2S1	14µM*
CC1CC(=O)N(C)c2cc([N+](=O)[O-])ccc2N1 (configuration not stated)	i
CC1C(=O)Nc2ccc(S(=O)(=O)Nc3ccccc3Br)cc2NC1=O (configuration not stated)	i
CCOC(=O)c1cc(OC)c2cccc(CN3CCC(C)(C(=O)NCCOC)C3)c2c1 (configuration not stated)	i
SMILES	TDP-43 rescue
Cc1ccc(-n2c(C)cc(/C=N/NC(N)=S)c2C)cc1	14µM*
CCN(CC)CCn1c(=N)n(CC(O)COc2ccccc2C)c2ccccc21 (configuration not stated)	i
O=C(O)c1ccc(NC(=S)NC(=O)c2ccc(-c3ccccc3)cc2)cc1	13µM*
O=C(c1c[nH]c(C(=O)N2CCN(c3ccccc3F)CC2)c1)c1cccc(Cl)c1Cl	20µM*
COc1ccc(OC)c(S(=O)(=O)NC(=O)C2(C)CCN2C(=O)CC2CCCC2)c1 (configuration not stated)	i
O=C(O)c1c(-c2ccccc2)oc2ccc(OCc3c(F)cccc3Cl)cc12	i
Cc1c(NS(=O)(=O)c2cc(C(=O)OCC(=O)N3CCC(C)CC3)ccc2Cl)c(=O)n(-c2ccccc2)n1C	i
O=Cc1cn(CC(=O)N2CCCCC2)c2ccccc12	i
O=C(NCc1ccc(N2CCCC2=O)cc1)C1CCC(=O)N(Cc2ccccc2F)C1 (configuration not stated)	i
Cn1nc(C(C)(C)C)cc1C(=O)N1CCCCC1c1cc(C(=O)Nc2cccc(C#N)c2)no1 (configuration not stated)	i
O=C(COC(=O)/C=C/c1ccccc1[N+](=O)[O-])NCc1ccco1	i
Cc1cccc(C)c1OCCOC(=O)c1n[nH]c2ccccc12	14µM*
O=S(=O)(NCc1csc(-c2ccccc2)n1)c1cccc(F)c1	i
O=[N+]([O-])c1ccccc1CNc1ccc(F)c(Cl)c1	16µM*
O=C(Nc1ccc2c(c1)OCO2)c1noc2c1CCCC2	i
COc1ccc(NC(=O)c2ccc(NC(=O)C3COc4ccccc4O3)cc2)c(OC)c1 (configuration not stated)	i
O=C(COC(=O)c1n[nH]c2ccccc12)Nc1ccccc1F	i
Cc1ccc(Cn2c(CN3CCC(C(=O)O)CC3)cc3ccccc32)cc1	i
CC(=O)Nc1ccc(NC(=O)C2Cc3c(-c4cccc(C(C)=O)c4)ccnc3O2)cc1 (configuration not stated)	i
Cc1cccc(C)c1NC(=O)CN1CCN(C(=O)c2ccc(OCc3cn4ccccc4n3)cc2)CC1	i
O=C(CN1CCc2ccccc21)NCc1ccccc1Cl	13µM*
COc1ccc(CCCNC(=O)C2(C)Cc3c(-c4ccc(NC(C)=O)cc4)ccnc3O2)cc1 (configuration not stated)	i
CCOc1ccc(CNc2cc(C)nc3nc(-c4cccc(C)c4)nn23)cc1OC	i
NC(=O)C1CCCN(C(=O)CCC(=O)c2cccs2)C1 (configuration not stated)	i
